In the supplement of paper PMC4709259:
Structures can show the parent of a compound that is named as a salt. ± gives the standard deviation.

Experiments:
Jurkat [1] = experiment: mean cell size (FSC-A) relative to DMSO control (fraction of control); higher = larger cells; settings: 48 h
Outline: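 Jurkat cells seeded at 600 cells/µl were incubated 1 h, then exposed for 48h to the Enzo Screen-Well FDA Approved Drug Library v2.0 at 25µM in 0.9% (v/v) final DMSO. Drugs that cut counts below 20% of controls were diluted 10-fold and retested, down to 25nM. Cell count and mean cell size (forward scatter area) were read on an Accuri C6 flow cytometer, relative to solvent-only controls. Plates held 6-12 controls; values are means of 3 biological replicates.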

Jurkat [2] = experiment: cell count relative to DMSO control (fraction of control); higher = more cells (less growth inhibition); settings: 48 h

Compound | mean cell size (Jurkat [1]) | cell count (Jurkat [2])
C[C@@H](NCCCc1cccc(C(F)(F)F)c1)c1cccc2ccccc12 [Cinacalcet·HCl] (concentration: 25 µM) | 1.03 ± 0.051 | 0.577 ± 0.089
O=C1CN2Cc3c(ccc(Cl)c3Cl)N=C2N1 [Anagrelide] (concentration: 25 µM) | 1 ± 0.023 | 0.696 ± 0.12
NS(=O)(=O)c1cc2c(cc1C(F)(F)F)NCNS2(=O)=O [Hydroflumethiazide] (concentration: 25 µM) | 0.944 ± 0.048 | 0.681 ± 0.17
CCCCCOc1ccc(-c2cc(-c3ccc(C(=O)N[C@H]4C[C@@H](O)[C@@H](O)NC(=O)[C@@H]5[C@@H](O)[C@@H](C)CN5C(=O)[C@H]([C@H](O)CC(N)=O)NC(=O)[C@H]([C@H](O)[C@@H](O)c5ccc(O)c(OS(=O)(=O)O)c5)NC(=O)[C@@H]5C[C@@H](O)CN5C(=O)[C@H]([C@@H](C)O)NC4=O)cc3)no2)cc1 [Micafungin] (concentration: 25 µM) | 0.993 ± 0.031 | 0.52 ± 0.081
O=C(N[C@H](CO)[C@H](O)c1ccc([N+](=O)[O-])cc1)C(Cl)Cl [Chloramphenicol] (concentration: 25 µM) | 0.949 ± 0.022 | 0.819 ± 0.078
CC(C)OC(=O)C(C)(C)Oc1ccc(C(=O)c2ccc(Cl)cc2)cc1 [Fenofibrate] (concentration: 25 µM) | 1.01 ± 0.04 | 0.477 ± 0.067
CC(=O)NC[C@H]1CN(c2ccc(N3CCOCC3)c(F)c2)C(=O)O1 [Linezolid] (concentration: 25 µM) | 0.942 ± 0.018 | 0.718 ± 0.084
CCCCCCCCCCC[C@@H](C[C@@H]1OC(=O)[C@H]1CCCCCC)OC(=O)[C@H](CC(C)C)NC=O [Orlistat (Tetrahydrolipstatin)] (concentration: 25 µM) | 0.808 ± 0.043 | 0.355 ± 0.074
c1ccc2c(c1)CCCC2C1=NCCN1 (centres undefined) [Tetrahydrozoline·HCl] (concentration: 25 µM) | 0.9443 ± 0.007 | 1.16 ± 0.094
C[C@]12C=CC(=O)C=C1CC[C@@H]1[C@@H]2[C@@H](O)C[C@@]2(C)[C@H]1CC[C@]2(O)C(=O)CO [Prednisolone] (concentration: 25 µM) | 0.979 ± 0.017 | 0.836 ± 0.14
CCCCCN(C)CCC(O)(P(=O)(O)O)P(=O)(O)O [Ibandronate·Na Monohydrate] (concentration: 25 µM) | 0.941 ± 0.063 | 0.298 ± 0.14
CN1CCC(=C2c3ccccc3C=Cc3ccccc32)CC1 [Cyproheptadine·HCl Sesquihydrate] (concentration: 25 µM) | 0.935 ± 0.027 | 0.762 ± 0.049
CCCSc1ccc2[nH]c(NC(=O)OC)nc2c1 [Albendazole] (concentration: 2.5 µM) | 1.32 ± 0.11 | 0.209 ± 0.012
CN(C)CCOC(c1ccccc1)c1ccccc1 [Diphenhydramine·HCl] (concentration: 25 µM) | 0.967 ± 0.017 | 0.987 ± 0.042
Cc1nc2n(c(=O)c1CCN1CCC(c3noc4cc(F)ccc34)CC1)CCCC2 [Risperidone] (concentration: 25 µM) | 0.95 ± 0.051 | 0.809 ± 0.13
CO/N=C(\C(=O)N[C@@H]1C(=O)N2C(C(=O)O)=CCS[C@H]12)c1csc(N)n1 [Ceftizoxim·Na] (concentration: 25 µM) | 0.95 ± 0.016 | 1.09 ± 0.073
CC(C)NCC(O)c1ccc(O)c(O)c1 (racemic) [(±) Isoproterenol·HCl] (concentration: 25 µM) | 0.981 ± 0.047 | 0.659 ± 0.0053
